Screens as filed in PubChem BioAssay.
Most compounds without a hit are left out; they make up all but 4% or so of the library.
MazF activator – MazEF (E. coli) toxin RNase activation | P0AE70 | FAM/BHQ RNA-DNA oligo cleavage fluorescence, 5 h | activation, % at 20 µM | 0.32% of 350,000 active; in the data active = activation above about 50%
Target sequence (P0AE70 whole entry, looked up): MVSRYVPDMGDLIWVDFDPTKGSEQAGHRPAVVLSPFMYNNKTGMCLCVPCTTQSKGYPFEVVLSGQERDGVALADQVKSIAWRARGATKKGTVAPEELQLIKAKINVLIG
Anthrax LF prot – anthrax lethal factor protease inhibition; P15917; multiplex microsphere protease cleavage assay, LF; inhibition, % at 10 µM; 0.12% of 360,000 active; also: plate controls were buffer without enzyme for full effect and enzyme alone for no effect
Autofluor counter – counter-screen for toxin protease inhibitors: compound fluorescence; compound autofluorescence counterscreen, microsphere flow cytometry; hits give high values; fluorescence intensity (test concentration not listed); 3.1% of 360,000 active; AID 624483; in the data active = fluorescence intensity above about 16000; inconclusive = no clear call, values can overlap the other calls
DUSP3 inh – inhibitors of human VHR1 phosphatase (DUSP3); P51452; recombinant VHR phosphatase, pNPP absorbance; inhibition, % at 13.3 µM; 0.52% of 290,000 active; AID 1654; in the data active = inhibition above about 50%
Target sequence (P51452 whole entry, looked up): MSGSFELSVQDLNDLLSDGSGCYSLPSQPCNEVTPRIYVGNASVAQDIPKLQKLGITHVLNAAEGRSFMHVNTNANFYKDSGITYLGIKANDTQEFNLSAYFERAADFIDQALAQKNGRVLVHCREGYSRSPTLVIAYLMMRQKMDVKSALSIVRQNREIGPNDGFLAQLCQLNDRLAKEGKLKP
BoNT-A LC inh2 – blocks Botulinum neurotoxin A light chain protease; 0.17% of 360,000 active; AID 588499; inhibition, % at 10 µM; multiplex microsphere protease substrate cleavage, flow cytometry; also: plate controls were buffer without enzyme for full effect and enzyme alone for no effect
BoNT F protease – inhibitors of Botulinum neurotoxin F light chain protease; 0.22% of 360,000 active; AID 588497; Multiplex microsphere protease cleavage assay, flow cytometry; inhibition, % at 10 µM; in the data active = inhibition above about 35%, passing the limit was not always enough; inconclusive = no clear call, values can overlap the other calls; also: plate controls were buffer without enzyme for full effect and enzyme alone for no effect
The depositor's hits bear a star; u = inconclusive; x = no result shown. Rule as the data show it, unless noted: active = inhibition above about 30%; inconclusive = no clear call, values can overlap the other calls; inactive = below that.

SMILES | MazF activator | Anthrax LF prot | Autofluor counter | DUSP3 inh | BoNT-A LC inh2 | BoNT F protease
CC(=O)N1c2ccc(S(=O)(=O)N(C)CC(=O)NC3CCCCC3C)cc2CC1C (stereo not drawn) | -22 | 1 | 5869 | 18 | 0 | -1
Cc1cccc(NC(=O)C2C(C(=O)O)C3C=CC2C32CC2)c1C (stereo not drawn) | 6 | 7 | 5639 | 7 | 0 | 2
COc1cc2c(cc1OC)C(C)N(C(=O)/C=C/c1cc(OC)c(OC)c(OC)c1)CC2 (stereo not drawn) | 5 | 3 | 2919 | 17 | 1 | 6
O=C(CCc1nc(-c2ccccc2)no1)NCc1ccco1 | -10 | -5 | 4955 | 32 | 1 | -11
COc1ccc(/C=N/Nc2ccc([N+](=O)[O-])cc2S(=O)(=O)N2CCN(C)CC2)cc1 | 166* | 2 | 10436 | 5 | 0 | -3
COc1ccc(-c2nn3c(-c4ccccc4)nnc3s2)cc1 | 13 | 0 | 20178* | 30 | 0 | 0
CC1(C)Cc2c(sc3nc(C4CCCCC4)n(N)c(=O)c23)CO1 | 4 | -14 | 4335 | 40 | 4 | u
CC1CCN(CC(=O)N2CC(=O)Nc3ccccc32)CC1 | -2 | 1 | 22135* | 18 | u | -1
COc1ccc(C(=O)CSc2nnc(CNc3ccc(C)cc3C)o2)cc1 | 2 | -2 | 4390 | -1 | -1 | 1
COc1ccc(/C=C2\SC(=S)N(CCC(=O)Nc3ccc(C(=O)O)cc3)C2=O)cc1 | -2 | -4 | 3767 | 52* | 1 | u
CCOC1=CC(=O)N(Cc2ccccc2)C1 | 1 | -6 | 5442 | x | 0 | -6
CCOC(=O)N1CCC(NC(=O)C2CCCN(S(=O)(=O)c3ccc4c(c3)oc(=O)n4C)C2)CC1 (stereo not drawn) | -9 | 1 | 9985 | 19 | 1 | 5
O=C1NC(Cc2ccc(O)cc2)c2nc3cc(F)c(F)cc3c(=O)n2-c2ncccc21 (stereo not drawn) | -2 | -2 | 2911 | x | 0 | 2
CCc1ccc(NC(=S)Nc2ccc3[nH]c(=O)[nH]c3c2)cc1 | -1 | -2 | 3643 | 27 | -1 | 0
Cc1ccc(N=Cc2cc(Cl)cc(Cl)c2O)nc1 | 8 | -1 | 2526 | -2 | 4 | 35*
CC1(C)CC(=O)C(C(=O)Cc2ccccc2[N+](=O)[O-])C(=O)C1 | 6 | 2 | 2509 | -4 | 0 | -2
CC(C)Cn1cc(C(=O)NCCCN2CCCC2=O)c2c3ccccc3n(C)c2c1=O | 3 | 0 | 16933* | -4 | -1 | -2
COc1ccc(-n2c(C)cc(C(=O)COc3ccc(-n4cnnn4)cc3)c2C)cc1 | -3 | 0 | 5001 | 6 | 0 | -2
O=C(CN1C(=O)CC(c2ccco2)Sc2ccccc21)NCC1CCCO1 (stereo not drawn) | -6 | -8 | 23515* | 0 | u | 0
O=C(NNC(=O)C1CCCO1)c1ccc(Cl)cc1 (stereo not drawn) | 5 | 0 | 4010 | -15 | 1 | 37*
COc1ccc(C)cc1NC(=O)C1CC(=O)OC12CCCCC2 (stereo not drawn) | -3 | -1 | 22901* | 12 | -1 | -1
O=c1[nH]c2ccsc2c(=O)n1-c1ccc(F)c(Cl)c1 | -23 | -10 | 17764* | 29 | u | 10
O=C(Nc1ncc(Cc2ccc(SC(F)F)cc2)s1)c1ccccc1 | 6 | -4 | 21972* | 10 | 2 | 3
Nn1c(SCc2cccc(C(F)(F)F)c2)nnc1-c1ccco1 | 9 | 1 | 6915 | 15 | u | -2
COc1ccc(CN2CCN(c3ccccc3)CC2)c(C)c1C | -9 | -1 | 23743* | 6 | u | -6
SMILES | MazF activator | Anthrax LF prot | Autofluor counter | DUSP3 inh | BoNT-A LC inh2 | BoNT F protease
CC(OC(=O)c1c2c(nc3ccccc13)/C(=C\c1ccc3c(c1)OCO3)CCC2)C(=O)Nc1ccc(S(N)(=O)=O)cc1 (stereo not drawn) | 165* | 4 | 3070 | 6 | 17 | 4
CCOc1cc(C(=O)NCc2ccc(-c3nc4ccccc4o3)cc2)cc(OCC)c1OCC | -11 | -5 | 16439* | 6 | -1 | -4
CC(=O)c1cccc(NC(=O)c2oc(C)nc2C)c1 | 2 | 2 | 24179* | 8 | -1 | -4
COCCCN1C(=O)c2ccc(C(=O)O)cc2C1=O | 4 | -3 | 21024* | -17 | 6 | 7
N#Cc1cc2c(nc1SCC(=O)Nc1cc(Cl)cc(Cl)c1)C1CCN2CC1 | 11 | -6 | 20731* | 25 | 4 | 5
CCC/C=C1/CCCOC(C(=O)NCc2cc(C)n(C)n2)(C(F)(F)F)C1 (stereo not drawn) | 0 | 0 | 2832 | x | 1 | 6
CCOc1ccccc1Nc1nc(N)nc(CSc2nccc(C)n2)n1 | -26 | -2 | 4788 | 6 | 1 | -7
COc1ccc(CCNC(=O)c2cc(-c3cc(Cl)cc(Cl)c3)oc2C)cc1 | -11 | -7 | 21204* | 2 | 2 | 4
O=[N+]([O-])c1ccc(O)c(/C=N/NC2=NS(=O)(=O)c3ccccc32)c1 | -6 | 1 | 2644 | 17 | 6 | 41*
CCOC(=O)C1=C(COC(=O)c2ccc(C)s2)NC(=O)NC1C (stereo not drawn) | 1 | -5 | u | x | u | u
CCN(CC(=O)Nc1cc(Cl)ccc1C)C(=O)CCS(=O)(=O)c1ccc(Cl)cc1 | -3 | 0 | 5978 | 7 | -1 | -3
Cc1ccnc(NC(=O)CCC(=O)c2cc(C)sc2C)c1 | -19 | -6 | 7859 | x | -4 | -13
COc1ccc(CCNS(=O)(=O)c2ccc(OC)cc2)cc1 | -3 | -8 | 9563 | 11 | -1 | 1
COc1ccc(C(=O)Nn2cnnc2)cc1 | -23 | -2 | 4248 | 11 | -1 | -10
COc1ccc(C2=NO[C@@H]3C(=O)N(c4c(C)cccc4C)C(=O)[C@H]23)cc1OC | 0 | -2 | 22305* | 0 | u | 0
Cc1ccc(Cl)cc1OCC(=O)NCCOC(=O)Nc1sc(=S)n(C)c1C | 2 | -4 | 2757 | 55* | -1 | -8
CCn1c(=O)cc(SCC(=O)NCCCN2CCN(c3ccc(F)cc3)CC2)c2ccccc21 | -4 | 0 | 20024* | 26 | 2 | 1
Cc1cccc(NS(=O)(=O)c2ccccc2)n1 | -11 | -1 | 8847 | -4 | 0 | 0
CC1CCC(C(C)C)C(OP(=O)(c2ccccc2)C(O)c2ccncc2)C1 (stereo not drawn) | -3 | -13 | 4350 | 8 | -1 | 1
COc1ccc(COc2cc(-c3cccc(OC)c3)nc3ccc(NC(=O)c4ccc(N(C)C)cc4)cc23)cc1 | -9 | 5 | 4283 | 9 | 0 | -8
CCOC(=O)c1c(-c2ccccc2)nc2ccccn12 | 6 | 1 | 22802* | 37 | u | -1
CN(C(=O)Cn1nnc(-c2cccc(C(F)(F)F)c2)n1)C1CCCCC1 | 9 | x | x | 16 | x | x
Cc1ccc(N2CCN(Cc3ccccc3)CC2=O)c(C)c1 | 10 | 8 | 3941 | -2 | 2 | u
CC1Oc2ccccc2N(CC(=O)N2CCCC2)C1=O (stereo not drawn) | 1 | 3 | 3779 | 49 | 0 | 20
COc1ccc(OCC(=O)Nc2ccc3oc(-c4ccncc4)nc3c2)cc1 | 7 | -1 | 2660 | 16 | 0 | -3
O=C(Cn1nnc(-c2cccc(C(F)(F)F)c2)n1)N1CCOCC1 | -2 | -4 | 22585* | 12 | 1 | 1
CNC(=O)NC(=S)NC(=O)c1cccc(Cl)c1 | -14 | 3 | u | 15 | -1 | -2
CCn1c(CNC(=O)COc2c(C)cccc2C)nnc1SCC(=O)Nc1nccs1 | 2 | -14 | 17164* | 14 | 8 | 10
CC(C)(C)NC(=O)COC(=O)c1ccccc1Oc1ccccc1 | -5 | -2 | 4600 | 11 | 0 | -5
